# The full data set covers some 21,000 targets. This sample favours those with the largest changes.
# Compound: Cc1cc(ccc1-c1ccccc1)C(=O)N1CCCN(CC1)C(=O)CCl [compound 10]
# Assay: probe-labelled cysteine peptide fold change vs DMSO (competition) (log2 fold change); higher = less target engagement (more negative = stronger competition)
# Details: THP-1, incubation time: 4 h
# 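Note: competitive profiling in live THP-1 cells: cysteine peptides tagged with an iodoacetamide desthiobiotin (IA-DTB) probe, intensity after compound treatment relative to DMSO-treated cells.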
# Chain of UniProt P28062 (P28062 whole entry, looked up): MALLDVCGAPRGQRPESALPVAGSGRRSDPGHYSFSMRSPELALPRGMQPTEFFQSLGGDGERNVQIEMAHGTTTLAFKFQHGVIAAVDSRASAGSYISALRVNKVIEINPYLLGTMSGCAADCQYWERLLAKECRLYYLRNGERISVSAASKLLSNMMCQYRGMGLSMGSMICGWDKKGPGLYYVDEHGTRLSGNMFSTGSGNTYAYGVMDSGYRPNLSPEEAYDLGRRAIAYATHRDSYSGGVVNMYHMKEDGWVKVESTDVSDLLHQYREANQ
# Chain of UniProt Q9H0H5 (Q9H0H5 whole entry, looked up): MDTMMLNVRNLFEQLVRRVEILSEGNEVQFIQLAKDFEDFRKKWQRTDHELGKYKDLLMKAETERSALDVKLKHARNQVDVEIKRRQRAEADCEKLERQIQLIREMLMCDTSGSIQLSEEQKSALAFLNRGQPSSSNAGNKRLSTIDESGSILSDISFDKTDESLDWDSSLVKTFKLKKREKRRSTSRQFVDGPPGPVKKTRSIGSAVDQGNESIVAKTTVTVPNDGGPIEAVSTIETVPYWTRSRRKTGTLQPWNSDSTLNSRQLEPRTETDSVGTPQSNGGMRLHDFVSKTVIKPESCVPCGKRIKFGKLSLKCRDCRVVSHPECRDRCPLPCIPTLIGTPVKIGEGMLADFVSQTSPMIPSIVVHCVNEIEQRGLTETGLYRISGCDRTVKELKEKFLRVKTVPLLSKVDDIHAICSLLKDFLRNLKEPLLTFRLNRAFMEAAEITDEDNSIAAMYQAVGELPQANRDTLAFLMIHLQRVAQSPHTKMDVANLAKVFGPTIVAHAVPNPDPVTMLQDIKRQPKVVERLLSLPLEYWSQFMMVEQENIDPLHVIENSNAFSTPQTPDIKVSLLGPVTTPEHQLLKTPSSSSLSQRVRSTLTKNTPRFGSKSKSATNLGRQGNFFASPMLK
# Chain of UniProt Q96S59 (Q96S59 whole entry, looked up): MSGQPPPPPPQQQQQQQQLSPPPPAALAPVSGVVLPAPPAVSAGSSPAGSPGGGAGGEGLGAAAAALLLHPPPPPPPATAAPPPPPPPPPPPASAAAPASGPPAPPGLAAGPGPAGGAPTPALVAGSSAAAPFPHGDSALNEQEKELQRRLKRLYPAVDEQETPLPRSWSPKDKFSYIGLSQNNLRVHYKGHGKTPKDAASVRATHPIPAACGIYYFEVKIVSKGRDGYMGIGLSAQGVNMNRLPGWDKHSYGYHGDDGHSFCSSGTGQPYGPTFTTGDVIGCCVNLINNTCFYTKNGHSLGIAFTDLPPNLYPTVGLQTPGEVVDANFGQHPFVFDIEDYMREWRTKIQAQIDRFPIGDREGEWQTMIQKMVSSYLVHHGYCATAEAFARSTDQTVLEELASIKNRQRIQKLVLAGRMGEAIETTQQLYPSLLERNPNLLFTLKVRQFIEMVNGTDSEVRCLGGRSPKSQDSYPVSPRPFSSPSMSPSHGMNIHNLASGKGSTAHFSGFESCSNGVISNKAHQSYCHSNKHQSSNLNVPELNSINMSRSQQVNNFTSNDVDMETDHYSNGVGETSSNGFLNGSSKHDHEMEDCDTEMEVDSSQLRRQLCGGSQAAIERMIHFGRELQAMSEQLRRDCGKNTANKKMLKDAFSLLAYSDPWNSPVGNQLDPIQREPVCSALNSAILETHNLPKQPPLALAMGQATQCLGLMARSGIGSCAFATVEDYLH
# Chain of UniProt P07949 (P07949 whole entry, looked up): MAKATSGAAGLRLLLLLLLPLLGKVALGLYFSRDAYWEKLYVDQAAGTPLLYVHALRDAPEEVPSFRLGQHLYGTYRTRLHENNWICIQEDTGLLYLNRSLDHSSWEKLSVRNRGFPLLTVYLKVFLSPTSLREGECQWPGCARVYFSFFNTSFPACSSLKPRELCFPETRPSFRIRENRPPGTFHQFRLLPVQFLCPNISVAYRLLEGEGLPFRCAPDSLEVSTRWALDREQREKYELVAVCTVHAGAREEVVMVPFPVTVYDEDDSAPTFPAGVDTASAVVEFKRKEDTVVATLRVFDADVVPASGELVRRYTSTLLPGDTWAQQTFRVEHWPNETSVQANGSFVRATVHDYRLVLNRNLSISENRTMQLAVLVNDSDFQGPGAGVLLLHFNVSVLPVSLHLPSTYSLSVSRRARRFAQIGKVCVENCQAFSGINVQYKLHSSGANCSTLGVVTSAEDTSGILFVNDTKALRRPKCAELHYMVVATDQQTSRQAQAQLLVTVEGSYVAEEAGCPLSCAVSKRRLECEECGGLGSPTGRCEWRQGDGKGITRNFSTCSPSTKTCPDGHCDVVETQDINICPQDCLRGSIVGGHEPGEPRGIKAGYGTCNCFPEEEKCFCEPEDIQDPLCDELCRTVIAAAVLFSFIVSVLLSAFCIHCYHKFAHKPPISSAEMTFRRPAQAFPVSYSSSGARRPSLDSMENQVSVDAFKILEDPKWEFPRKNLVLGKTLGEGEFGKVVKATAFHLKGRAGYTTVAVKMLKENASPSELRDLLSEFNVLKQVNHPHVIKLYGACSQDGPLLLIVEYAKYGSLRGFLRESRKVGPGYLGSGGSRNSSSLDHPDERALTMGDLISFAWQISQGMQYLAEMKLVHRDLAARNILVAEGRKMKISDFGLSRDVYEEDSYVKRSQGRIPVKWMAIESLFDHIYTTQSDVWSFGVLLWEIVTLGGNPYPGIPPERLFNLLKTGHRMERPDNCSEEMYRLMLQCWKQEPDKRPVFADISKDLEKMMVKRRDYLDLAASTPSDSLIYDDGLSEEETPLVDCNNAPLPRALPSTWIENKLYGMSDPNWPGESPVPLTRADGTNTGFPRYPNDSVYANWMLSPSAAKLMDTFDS
# Chain of UniProt Q6P2P2 (Q6P2P2 whole entry, looked up): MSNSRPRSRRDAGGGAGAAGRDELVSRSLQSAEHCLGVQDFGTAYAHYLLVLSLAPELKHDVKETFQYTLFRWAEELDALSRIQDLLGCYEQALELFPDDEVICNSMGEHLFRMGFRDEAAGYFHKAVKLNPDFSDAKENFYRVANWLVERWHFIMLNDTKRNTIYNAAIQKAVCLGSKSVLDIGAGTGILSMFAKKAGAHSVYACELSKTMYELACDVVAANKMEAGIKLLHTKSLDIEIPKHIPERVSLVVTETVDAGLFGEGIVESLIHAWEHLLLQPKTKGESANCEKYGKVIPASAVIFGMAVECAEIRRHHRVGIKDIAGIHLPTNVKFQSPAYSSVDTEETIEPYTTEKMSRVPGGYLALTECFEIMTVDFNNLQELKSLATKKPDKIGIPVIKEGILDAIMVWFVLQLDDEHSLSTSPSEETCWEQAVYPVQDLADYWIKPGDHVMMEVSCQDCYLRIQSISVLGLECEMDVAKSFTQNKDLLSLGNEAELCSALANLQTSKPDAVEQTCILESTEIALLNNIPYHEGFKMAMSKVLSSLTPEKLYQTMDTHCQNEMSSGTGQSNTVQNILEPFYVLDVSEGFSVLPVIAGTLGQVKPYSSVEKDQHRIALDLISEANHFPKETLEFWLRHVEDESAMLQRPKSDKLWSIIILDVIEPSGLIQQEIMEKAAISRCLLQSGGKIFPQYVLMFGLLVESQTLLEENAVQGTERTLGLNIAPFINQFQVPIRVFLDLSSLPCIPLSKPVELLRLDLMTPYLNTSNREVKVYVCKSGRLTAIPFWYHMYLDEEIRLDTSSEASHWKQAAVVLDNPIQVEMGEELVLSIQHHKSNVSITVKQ
# Chain of UniProt Q5XPI4 (Q5XPI4 whole entry, looked up): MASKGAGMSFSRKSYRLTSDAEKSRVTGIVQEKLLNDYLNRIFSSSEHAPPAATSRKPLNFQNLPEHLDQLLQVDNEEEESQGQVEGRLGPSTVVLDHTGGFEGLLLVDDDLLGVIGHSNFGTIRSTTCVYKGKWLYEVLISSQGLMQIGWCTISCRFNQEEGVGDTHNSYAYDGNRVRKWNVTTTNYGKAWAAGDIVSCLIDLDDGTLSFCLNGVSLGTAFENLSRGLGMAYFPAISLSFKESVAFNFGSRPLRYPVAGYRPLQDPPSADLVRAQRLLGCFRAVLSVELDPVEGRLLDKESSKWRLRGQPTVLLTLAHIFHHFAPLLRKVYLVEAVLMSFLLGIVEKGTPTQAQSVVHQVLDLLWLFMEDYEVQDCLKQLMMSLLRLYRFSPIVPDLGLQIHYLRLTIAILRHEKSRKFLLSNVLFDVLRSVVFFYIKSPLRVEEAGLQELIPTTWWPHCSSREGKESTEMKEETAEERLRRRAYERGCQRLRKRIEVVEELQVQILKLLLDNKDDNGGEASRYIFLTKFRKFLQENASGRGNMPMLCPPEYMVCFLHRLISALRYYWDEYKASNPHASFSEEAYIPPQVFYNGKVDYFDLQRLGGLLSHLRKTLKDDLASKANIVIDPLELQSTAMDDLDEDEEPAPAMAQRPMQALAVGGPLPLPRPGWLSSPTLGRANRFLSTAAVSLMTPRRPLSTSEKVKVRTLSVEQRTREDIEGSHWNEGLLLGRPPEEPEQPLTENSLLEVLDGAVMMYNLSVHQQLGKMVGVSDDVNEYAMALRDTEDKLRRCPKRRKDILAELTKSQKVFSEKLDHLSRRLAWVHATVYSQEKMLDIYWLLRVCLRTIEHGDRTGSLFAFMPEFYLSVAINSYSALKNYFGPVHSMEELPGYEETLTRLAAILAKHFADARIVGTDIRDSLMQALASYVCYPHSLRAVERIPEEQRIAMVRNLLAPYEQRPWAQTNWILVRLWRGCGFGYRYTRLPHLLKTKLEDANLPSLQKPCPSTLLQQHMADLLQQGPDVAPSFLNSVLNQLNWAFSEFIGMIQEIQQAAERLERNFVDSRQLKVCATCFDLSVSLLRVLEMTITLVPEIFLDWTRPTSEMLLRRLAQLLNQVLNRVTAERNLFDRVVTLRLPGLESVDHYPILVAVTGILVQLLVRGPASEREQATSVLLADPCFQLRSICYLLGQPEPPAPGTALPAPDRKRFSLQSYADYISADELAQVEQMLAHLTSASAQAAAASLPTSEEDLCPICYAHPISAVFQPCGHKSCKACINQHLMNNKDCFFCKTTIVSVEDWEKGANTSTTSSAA
Target,probe-labelled cysteine peptide fold change (10 µM),probe-labelled cysteine peptide fold change (50 µM)
RAD54L2_Q9Y4B4_1143_MAASGSQGPSCESTSNGR (UniProt Q9Y4B4),-0.204,-0.485
RANBP2_P49792_1243_ICANHYISPDMK (UniProt P49792),0.0568,0.0875
PRKCB_P05771_132+135_CDTCMMNVHKR (UniProt P05771),-0.193,-0.881
RGS14_O43566_183_ECLLAEAEGR (UniProt O43566),-0.0353,0.16
RACGAP1_Q9H0H5_419_VDDIHAICSLLK (UniProt Q9H0H5),0.00786,0.00467
PRKDC_P78527_1507_QCLPSLDLSCK (UniProt P78527),0.0976,-1.07
RGPD3_A6NKT7_349_GEAGQNLLEMMACDR<|>RGPD1_P0DJD0_340_GEAGQNLLEMMACDR<|>RGPD2_P0DJD1_348_GEAGQNLLEMMACDR<|>RANBP2_P49792_348_GEAGQNLLEMMACDR<|>RGPD4_Q7Z3J3_349_GEAGQNLLEMMACDR (UniProt Q7Z3J3+P49792+P0DJD1+P0DJD0+A6NKT7),-0.0339,0.0903
PSMD11_O00231_257_YMLLCK (UniProt O00231),0.248,0.241
RANBP9_Q96S59_707_QPPLALAMGQATQCLGLMAR (UniProt Q96S59),0.193,0.216
QRSL1_Q9H0R6_278_LCIGIPK (UniProt Q9H0R6),0.155,0.0481
RBM25_P49756_132_LQAFGFCEYKEPESTLR (UniProt P49756),-0.148,-0.0661
PRKDC_P78527_1742_FNNYVDCMK (UniProt P78527),0.239,-0.0715
PXN_P49023_523_ECFTPFVNGSFFEHDGQPYCEVHYHER (UniProt P49023),0.032,0.12
PSMB8_P28062_7_ALLDVCGAPR (UniProt P28062),-0.068,-0.273
PRMT1_Q99873_103_DKVVLDVGSGTGILCMFAAK (UniProt Q99873),-0.168,-0.709
RBM28_Q9NW13_97_NENSECPK (UniProt Q9NW13),-0.0194,0.16
PREX1_Q8TCU6_836_LSLCEDSPMVTLTVDNVHLEHGVVYEYVSTAGVR (UniProt Q8TCU6),-0.0714,0.185
RNF126_Q9BV68_13+16_YFCHCCSVEIVPR (UniProt Q9BV68),-0.268,-1.16

Target,probe-labelled cysteine peptide fold change (10 µM),probe-labelled cysteine peptide fold change (50 µM)
RNF123_Q5XPI4_1277_ACINQHLMNNK (UniProt Q5XPI4),-0.0494,-0.231
PRKCI_P41743_137_LYCANGHTFQAK (UniProt P41743),-0.00179,0.0748
PRXL2A_Q9BRX8_88_RPGCFLCR (UniProt Q9BRX8),-2.04,-2.18
PRPF6_O94906_837_KCEHDPHVLLAVAK (UniProt O94906),-0.315,0.18
RET_P07949_987_LMLQCWK (UniProt P07949),0.0807,0.122
RGPD3_A6NKT7_141_LKEQLLDCEGEDGWNK<|>RGPD8_O14715_141_LKEQLLDCEGEDGWNK<|>RANBP2_P49792_141_LKEQLLDCEGEDGWNK<|>RGPD4_Q7Z3J3_141_LKEQLLDCEGEDGWNK (UniProt Q7Z3J3+P49792+O14715+A6NKT7),-0.113,-0.334
RNASEH1_O60930_191_AEIHAACK (UniProt O60930),-0.0799,-0.155
REPIN1_Q9BWE0_433+436_VHSGERPFACEECGR (UniProt Q9BWE0),-0.108,-0.289
RCCD1_A6NED2_139_LPLLPCAR (UniProt A6NED2),-1.01,-1.9
PRMT9_Q6P2P2_290_GESANCEK (UniProt Q6P2P2),-0.112,-0.0837
PXN_P49023_387_TWHPEHFVCTHCQEEIGSR (UniProt P49023),-0.0992,-0.106
RABEPK_Q7Z6M1_36_VGHSCSYLPPVGNAK (UniProt Q7Z6M1),-0.218,-0.0672
RABGEF1_Q9UJ41_359_DLSIEEQSECAQDFYHNVAER (UniProt Q9UJ41),-0.389,-0.123
RGMB_Q6NW40_226_ITIIFKAHHECTDQK (UniProt Q6NW40),-0.0752,-1.11
PXN_P49023_505_ECFTPFVNGSFFEHDGQPYCEVHYHER (UniProt P49023),0.192,0.386
RAB33A_Q14088_135_MWIQECNGHAVPPLVPK (UniProt Q14088),0.0206,0.0086
RANBP2_P49792_707_AEDIENDALSPEEQEECK (UniProt P49792),0.0365,0.0945

# From the supplement of paper PMC12067093, “Discovery and optimisation of a covalent ligand for TRIM25 and its application to targeted protein ubiquitination” (Chemical Science, 2025)
